Records with an inconclusive call do not appear. Calls of active or inactive are those of the source. Calls follow the shape of the dose curve; as a rule, active = well fitted activation curve with a large enough effect; inconclusive = small, poorly fitted or top-dose-only effect; inactive = flat fitted curve, though single readings scatter.
test: qHTS Assay for Identifying a Potential Treatment of Ataxia-Telangiectasia: SAR for Probe; settings: F2112 A-T fibroblasts, NCS-induced pKAP1 AlphaLISA; series mostly up to 76.9 µM
Description: NIH Chemical Genomics Center [NCGC] NIH Molecular Libraries Probe Centers Network [MLPCN] MLPCN Grant: MH089030-01 Assay Submitter (PI): Wei Zheng and Yosef Shiloh Ataxia-telangiectasia (A-T) is a devastating and progressive disease for which, there is no cure. Although A-T is a multisystem disease, it is stereotyped characterized by its neurological symptoms such as truncal ataxia, due to cerebellar cortical degeneration of the Purkinje and granule cells. Other symptoms of A-T are telangiectasias (dilated blood vessels), primary immunodeficiency, marked sensitivity to ionizing radiation (IR), chromosomal instability and predisposition to cancer. The underlying genetic cause of A-T is null mutations in the ATM (A-T mutated) gene. ATM is a nuclear serine/threonine kinase that functions as a master regulator of the cellular responses to double strand breaks (DSBs) in the DNA. Upon activation by DSBs, ATM phosphorylates a plethora of downstream targets, including KAP-1 on […]. KAP-1 phosphorylation occurs shortly in response to DSBs and mediates global chromatin relaxation, which facilitates DSB repair. To screen for small molecules that will compensate for the loss of ATM in cells derived from A-T patients, we monitored KAP-1 phosphorylation as a readout for ATM-like activity using an AlphaLISA assay. This set of data is for analogs of the probe molecule in the primary screening assay.
qHTS Assay Protocol: Step,Parameter,Value,Description 1. Cell Plating, 3 ul, 500 cells/well in OPTI-MEM, 1% FBS, 1% Pen/Strep 2. Incubation, 16-24 hr, 37C, 5% CO2, 95% humidity 3. Library compounds, 23 nl, 76.7 - 0.61uM dilution series final concentration 4. Incubation, 60 min, 37C, 5% CO2, 95% humidity 5. Reagent, 1 ul, 1600 ng/ml NCS in PBS + 0.05% BSA + 0.005% Tween 20 6. Incubation, 30 min, 37C, 5% CO2, 95% humidity 7. Reagent, 1 ul, Premixed detection reagents and lysis buffer 8. Reagent, 1 ul, 0.6% Antifoam A 9. Incubation, 6 hr, 25C, 95% humidity 10. Readout, EnVision, EnVision plate reader. AlphaScreen 1536-well protocol Cells were plated using medium-binding white solid-bottom tissue culture treated Kalypsys plates. Multidrop dispense of 3 uL of F2112 (hTERT immortalized A-T patient fibroblast cells). Detection reagent and lysis buffer was 3.75nM Rab-a-pKAP1 antibody bound to 75 ng/ul AlphaScreen SA donor bead, 3.75 nM Biot-M-a-KAP1 antibody bound to AlphaLISA protein A acceptor bead, 0.5x protease inhibitor cocktail and 0.25x PerkinElmer lysis buffer. EnVision protocol for 1536-well AlphaScreen read (30ms excitation, 100ms read), about 10 min/plate.

Row | SMILES | Potency
1 | COc1c(C(=O)/C=C/c2ccccc2)ccc2c1C=CC(C)(C)O2 | 36.8 µM (active)
2 | CC1(C)C=Cc2ccc(O)c(C(=O)/C=C/c3ccccc3)c2O1 | 36.8 µM (active)
3 | C=CCSc1nc2ccccc2n1C(=O)/C=C/c1ccc(F)cc1 | 9.23 µM (active)
4 | CN1CCN(c2nc(C3=C(c4c[nH]c5ccccc45)C(=O)NC3=O)c3ccccc3n2)CC1 | inactive
5 | CC(C)=C/C=C/C(=O)c1ccccc1O | inactive
6 | COc1cc(/C=C/C(=O)c2ccccc2)cc(OC)c1OC | 46.3 µM (active)
7 | CC1(C)C=Cc2c(O)cc(O)c(C(=O)/C=C/c3ccccc3)c2O1 | 46.3 µM (active)
8 | C=CCSc1nc2ccccc2n1C(=O)/C=C/c1ccc(OC)c(OC)c1 | 14.6 µM (active)
9 | O=C(/C=C/c1ccccc1)n1cnc2ccccc21 | inactive
10 | COc1cc(/C=C/C(=O)n2cnc3ccccc32)cc(OC)c1OC | 13 µM (active)
